Data from PubChem BioAssay AID1159580 (chemical genetic matrix, 2015).
The whole screen tested about 5,500 compounds, of which about 2,000 (36%) were called active. Another 18% or so got no clear call; they are omitted. Cut-off read from the data, not from the text of the source: active = normalized growth mostly below about 0.91 (no sharp cut-off); inconclusive = no clear call, values can overlap the other calls; inactive = mostly above about 0.92. This is one part of the list.

Experiment: chemical genetic growth profiling, strain panel (AID 1159580);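 note: tested at 20 µM; growth read once vehicle control cultures reached saturation at 30 °C; 1 = growth at the plate median or of vehicle wells; lower values mean less growth of the strain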
Settings: S. cerevisiae deletion strains, growth OD

Measured: normalized growth

OC[C@H]1OC([S-])[C@H](O)[C@@H](O)[C@@H]1O.[Au+] (stereo partly drawn)
inactive: locus YAL021C, strain ccr4, hits give low values 1.03 | locus YAL026C, strain drs2, hits give low values 1.03 | locus YAL030W, strain snc1, hits give low values 1.03 | locus YBL061C, strain skt5, hits give low values 1.02 | locus YBR009C, strain hhf1, hits give low values 1.02 | locus YBR023C, strain chs3, hits give low values 1.01 | locus YBR171W, strain sec66, hits give low values 1.01 | locus YBR231C, strain swc5, hits give low values 1.02 | locus YBR279W, strain paf1, hits give low values 1.01 | locus YCL011C, strain gbp2, hits give low values 1 | locus YCL016C, strain dcc1, hits give low values 1 | locus YCL069W, strain vba3, hits give low values 1.01 | locus YCR088W, strain abp1, hits give low values 1.01 | locus YDL005C, strain med2, hits give low values 1.02 | locus YDL040C, strain nat1, hits give low values 1.01 | locus YDR001C, strain nth1, hits give low values 1 | locus YDR069C, strain doa4, hits give low values 1.01 | locus YDR137W, strain rgp1, hits give low values 1.03 | locus YDR159W, strain sac3, hits give low values 1.06 | locus YDR195W, strain ref2 1.03 | locus YDR297W, strain sur2, hits give low values 1 | locus YDR334W, strain swr1, hits give low values 1.01 | locus YDR335W, strain msn5, hits give low values 1.02 | locus YDR392W, strain spt3, hits give low values 1.03 | locus YEL003W, strain gim4, hits give low values 1.01 | locus YEL037C, strain rad23, hits give low values 1.01 | locus YEL061C, strain CIN8 (second series), hits give low values 1.01 | locus YER015W, strain faa2, hits give low values 1.01 | locus YER016W, strain bim1, hits give low values 1.02 | locus YER111C, strain swi4, hits give low values 1.01 | locus YER155C, strain BEM2 (second series), hits give low values 1.05 | locus YFR010W, strain ubp6, hits give low values 1.02 | locus YGL167C, strain pmr1, hits give low values 1 | locus YGL173C, strain kem1, hits give low values 1.02 | locus YGL227W, strain vid30, hits give low values 1.01 | locus YGL240W, strain doc1, hits give low values 1.03 | locus YGL253W, strain hxk2, hits give low values 1.01 | locus YHR013C, strain ard1, hits give low values 1.02 | locus YHR027C, strain rpn1, hits give low values 0.992 | locus YHR030C, strain SLT2, hits give low values 1.05 | locus YHR079C, strain IRE1, hits give low values 1.1 | locus YHR142W, strain chs7, hits give low values 0.995 | locus YJL092W, strain hpr5, hits give low values 1.01 | locus YJL095W, strain BCK1 (second series), hits give low values 1.01 | locus YJL095W, strain BCK1, hits give low values 1.08 | locus YJL115W, strain asf1, hits give low values 1.01 | locus YJL129C, strain trk1, hits give low values 1.01 | locus YJL154C, strain vps35, hits give low values 1.01 | locus YJL164C, strain tpk1, hits give low values 1.01 | locus YJL166W, strain qcr8, hits give low values 1.02 | locus YJL187C, strain SWE1, hits give low values 1.02 | locus YJR066W, strain TOR1, hits give low values 0.998 | locus YKL160W, strain elf1, hits give low values 1 | locus YKR026C, strain gcn3, hits give low values 1.01 | locus YKR091W, strain srl3, hits give low values 1.01 | locus YLL001W, strain dnm1, hits give low values 1.01 | locus YLL026W, hits give low values 1.01 | locus YLL041C, strain sdh2, hits give low values 0.999 | locus YLR027C, strain aat2, hits give low values 1.02 | locus YLR221C, strain rsa3, hits give low values 1.01 | locus YLR258W, strain gsy2, hits give low values 1.01 | locus YLR262C, strain YPT6 (second series), hits give low values 1 | locus YLR320W, strain mms22, hits give low values 1.02 | locus YLR342W, strain FKS1, hits give low values 1.01 | locus YLR357W, strain rsc2, hits give low values 1.01 | locus YLR370C, strain arc18, hits give low values 1.01 | locus YLR384C, strain iki3, hits give low values 0.987 | locus YML120C, strain ndi1, hits give low values 1.02 | locus YMR058W, strain fet3, hits give low values 1.01 | locus YMR125W, strain sto1, hits give low values 1.02 | locus YMR129W, hits give low values 1.01 | locus YMR205C, strain PFK2, hits give low values 1.03 | locus YMR231W, strain pep5, hits give low values 1.01 | locus YNL071W, strain lat1, hits give low values 1 | locus YNL183C, strain NPR1, hits give low values 1.02 | locus YNL209W, strain ssb2, hits give low values 1 | locus YNL248C, strain rpa49, hits give low values 1.01 | locus YNL322C, strain KRE1 (second series), hits give low values 1.01 | locus YNR049C, strain mso1, hits give low values 0.997 | locus YOR001W, strain rrp6, hits give low values 1.02 | locus YOR070C, strain gyp1, hits give low values 1 | locus YOR080W, strain dia2, hits give low values 1.01 | locus YOR083W, strain WHI5, hits give low values 0.996 | locus YOR106W, strain vam3, hits give low values 1.03 | locus YOR231W, strain MKK1, hits give low values 1.09 | locus YOR265W, strain rbl2, hits give low values 1.01 | locus YOR290C, strain snf2, hits give low values 1.01 | locus YPL051W, strain arl3, hits give low values 0.994 | locus YPL078C, strain atp4, hits give low values 1.03 | locus YPL106C, strain sse1, hits give low values 1.01 | locus YPL240C, strain hsp82, hits give low values 1.01 | locus YPL256C, strain CLN2, hits give low values 1.16
active: locus YLR113W, strain HOG1, hits give low values 1.17 [resistant] | locus YOR270C, strain vph1, hits give low values 1.27 [resistant]

OCC1O[C@H](O)C(Cl)C(O)C1O (stereo partly drawn)
inactive: locus YAL013W, strain DEP1, hits give low values 1.01 | locus YAL040C, strain CLN3, hits give low values 1.01 | locus YCL061C, strain MRC1 (second series), hits give low values 1.01 | locus YDR363W, strain ESC2, hits give low values 0.977 | locus YER002W, strain NOP16, hits give low values 1 | locus YGR229C, strain SMI1, hits give low values 0.994 | locus YJR075W, strain HOC1, hits give low values 0.984 | locus YNL128W, strain TEP1, hits give low values 1.01 | locus YNL175C, strain NOP13, hits give low values 1.02 | locus YNL197C, strain WHI3, hits give low values 0.986 | locus YNL224C, strain SQS1, hits give low values 1 | locus YOR083W, strain WHI5 (second series), hits give low values 1.02 | locus YPL055C, strain LGE1, hits give low values 0.979 | locus YPL241C, strain CIN2, hits give low values 1.01
